HIF-2a inh = inhibitors of HIF-2a; 360,000 compounds, 0.72% hits; 786-0 RCC cells HIF-2a reporter, luciferase luminescence, overnight; inhibition, % at 18.8 µM;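 active = inhibition of the luminescence signal of 40% or more relative to plate controls, in a single-dose primary screen at 18.75 µM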
Peg3 promoter = reduces Peg3 promoter-driven luciferase expression in HeLa. 360,000 compounds, 1.7% hits. HeLa PEG-Prom luciferase reporter, luminescence, overnight. inhibition, % at 20 µM. AID 588405;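 active = inhibition of at least 50% at 20 µM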
KKLEB cytotox = counter-screen for CF NF-kB inhibitors: cytotoxicity; KKLEB CF airway cells viability, ATPlite luminescence, overnight; active compounds read low; cells stimulated with P. aeruginosa culture filtrate; activity change (cytotoxicity), % at 5 µM; 360,000 compounds, 0.36% hits;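 active = corrected activity change at or below -50% at 5 µM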
B2AR ag = human beta-2 adrenergic receptor agonism by FAP; P07550; Am2.2-beta2AR cells, FAP receptor internalization, flow cytometry; response, % (no concentration beside the values); 340,000 compounds, 0.43% hits;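 active = response above a set limit, near 3 SD of response in nonfluorescent compounds, cut at about 42% in these data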
TRPM1 prom inh = inhibitors of MITF-driven TRPM1 promoter in melanoma cells | SK-MEL-5 TRPM1 promoter luciferase, 24 h | inhibition, % at 12.5 µM | 330,000 compounds, 0.83% hits;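 active = mean inhibition across replicates of 60% or more, whatever share of single replicates reaches that level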
CF NFkB inh = inhibitors of cystic fibrosis induced NF-kB; AID 588850; KKLEB NF-kB-GFP reporter, PAF-induced, GFP fluorescence overnight; inhibition, % at 5 µM; 360,000 compounds, 0.86% hits;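 active = at least 50% inhibition at 5 µM, scaled per plate between neutral and stimulator controls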;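 also: PAF is a Pseudomonas aeruginosa culture filtrate used as stimulus; plate controls were PAF-stimulated DMSO wells for no effect and unstimulated DMSO wells for full effect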
Mdm2-MdmX confirm = confirmation of inhibitors of human Mdm2/MdmX interaction, set 2; shares compounds with HIF-2a inh; SaOS-2 split-luciferase Mdm2/MdmX complementation, luminescence; inhibition, % at 8 µM; 740 compounds, 99% hits;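 active = mean inhibition of the luminescence signal across two replicates at or above 26 percent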
Target sequence (O15151 whole entry, looked up): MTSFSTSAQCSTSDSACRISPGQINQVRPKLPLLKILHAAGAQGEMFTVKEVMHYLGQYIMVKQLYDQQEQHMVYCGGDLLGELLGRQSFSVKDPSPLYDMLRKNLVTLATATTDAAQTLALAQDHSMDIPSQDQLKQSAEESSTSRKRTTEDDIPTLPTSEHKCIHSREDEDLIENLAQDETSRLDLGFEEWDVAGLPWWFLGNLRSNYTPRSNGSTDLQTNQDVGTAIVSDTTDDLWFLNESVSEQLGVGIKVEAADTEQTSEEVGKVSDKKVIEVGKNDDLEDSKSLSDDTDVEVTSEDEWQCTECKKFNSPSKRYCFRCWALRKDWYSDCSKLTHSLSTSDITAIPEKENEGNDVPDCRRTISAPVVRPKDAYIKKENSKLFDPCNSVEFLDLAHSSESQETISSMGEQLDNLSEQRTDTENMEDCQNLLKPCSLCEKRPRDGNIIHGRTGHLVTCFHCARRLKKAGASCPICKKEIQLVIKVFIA
Target sequence (Q00987 whole entry, looked up): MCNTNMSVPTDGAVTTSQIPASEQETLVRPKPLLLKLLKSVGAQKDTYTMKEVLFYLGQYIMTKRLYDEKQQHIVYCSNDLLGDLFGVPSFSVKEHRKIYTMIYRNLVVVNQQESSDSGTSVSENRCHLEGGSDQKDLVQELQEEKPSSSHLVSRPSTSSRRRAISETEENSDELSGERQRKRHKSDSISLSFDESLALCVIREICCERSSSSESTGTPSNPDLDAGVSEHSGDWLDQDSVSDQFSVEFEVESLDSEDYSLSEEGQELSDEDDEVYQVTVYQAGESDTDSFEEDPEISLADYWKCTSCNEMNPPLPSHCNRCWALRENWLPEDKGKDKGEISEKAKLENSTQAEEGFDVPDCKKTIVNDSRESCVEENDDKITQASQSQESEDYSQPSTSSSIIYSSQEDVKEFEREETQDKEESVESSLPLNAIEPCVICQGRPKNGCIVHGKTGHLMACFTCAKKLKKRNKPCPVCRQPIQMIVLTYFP
HIF-2a conf = HIF-2a inhibition, single concentration confirmation | shares compounds with HIF-2a inh | 786-0 RCC cells, HIF-2a luciferase reporter luminescence, overnight | inhibition, % at 18.8 µM | 1,800 compounds, 56% hits | AID 651580;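 active = mean inhibition across four replicates of at least 40 percent at the single tested concentration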
HIF-1a cs = counter-screen for HIF-2a inhibitors: HIF-1a inhibition in MiaPaCa-2 cells. shares compounds with HIF-2a inh. MiaPaCa-2 HIF-1a luciferase reporter, desferoxamine, overnight. inhibition, % at 18.8 µM. 1,800 compounds, 72% hits. AID 651589;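 active = mean inhibition of the reporter signal across four replicates at the single tested dose of 50% or more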
* = called active by the depositor. An excerpt weighted towards active compounds, which were near 2.8% of everything screened.

How did COc1ccc(C2CC(c3cccs3)=NN2C(=O)CCl)cc1OC (stereo not drawn) do in these assays?
HIF-2a inh: 3; Peg3 promoter: 103*; KKLEB cytotox: -11; B2AR ag: 13; TRPM1 prom inh: 83*; CF NFkB inh: 36; Mdm2-MdmX confirm: 96*

Results for Cc1ccc(-c2[nH]c3ccccc3c2SCCNC(=O)c2ccc(S(=O)(=O)N3CCOCC3)cc2)cc1 ?
HIF-2a inh: 36*; Peg3 promoter: 16; KKLEB cytotox: -8; B2AR ag: -3; CF NFkB inh: 18; HIF-2a conf: -2; HIF-1a cs: 49

What do the screens show for `O=C(CNC(=O)OCc1ccccc1)NCC(=O)NC(Cc1c[nH]c2ccccc12)C(=O)O` (stereo not drawn)?
HIF-2a inh: 17; Peg3 promoter: 0; KKLEB cytotox: -7; CF NFkB inh: 2

What do the screens show for `COc1cc(OC)c(C(=O)/C=C/c2ccc(OCc3ccccc3)c(OC)c2)c(OC)c1`?
HIF-2a inh: 46*; Peg3 promoter: 48; KKLEB cytotox: 15; B2AR ag: -1; TRPM1 prom inh: 4; CF NFkB inh: -1; HIF-2a conf: 32; HIF-1a cs: 39

Results for CCC(c1nnnn1-c1ccc2c(c1)OCCO2)N1CCN(c2ccccn2)CC1 (stereo not drawn) ?
HIF-2a inh: 8

How did Cn1c(NC2CCCCC2)cc(=O)n(C)c1=O do in these assays?
HIF-2a inh: 21; Peg3 promoter: -4; KKLEB cytotox: 6; B2AR ag: -4; TRPM1 prom inh: 11; CF NFkB inh: 8

How did CC(CC(=O)c1cccs1)CC(=O)c1cccs1 do in these assays?
HIF-2a inh: -211; Peg3 promoter: -122; KKLEB cytotox: -10; B2AR ag: -14; TRPM1 prom inh: -72; CF NFkB inh: 2

Results for Cc1ccc(Sc2cc(C(=O)NCCN(C)C)c3ccccc3n2)cc1 ?
HIF-2a inh: 15; Peg3 promoter: 3; KKLEB cytotox: 1; B2AR ag: 0; TRPM1 prom inh: -24; CF NFkB inh: -6

Results for COc1cc(OC)nc(Nc2nc(C(N)Cc3ccc(C(F)(F)F)cc3)cs2)n1 (stereo not drawn) ?
HIF-2a inh: 70*; Peg3 promoter: 115*; KKLEB cytotox: -21; CF NFkB inh: 12; HIF-2a conf: -2; HIF-1a cs: 105*

What do the screens show for `COc1ccc(NC(=O)C2(C)Cc3c(-c4cccc(C(F)(F)F)c4)ccnc3O2)cc1OC` (stereo not drawn)?
HIF-2a inh: 7; Peg3 promoter: 39; KKLEB cytotox: 0; CF NFkB inh: -38

What do the screens show for `CN(C)CCCNC(=O)C[C@H]1C[C@H](C(=O)N2CCCCC2)[C@@]2(CCc3ccccc3)c3[nH]c4ccc(Cl)cc4c3CCN2C1=O`?
HIF-2a inh: 81*; Peg3 promoter: 95*; KKLEB cytotox: -41; B2AR ag: 40; TRPM1 prom inh: 105*; CF NFkB inh: 32; Mdm2-MdmX confirm: 103*; HIF-2a conf: 17; HIF-1a cs: 103*

Results for COCCCNC(=O)COc1ccc(-c2nccc(-c3ccccn3)n2)cc1 ?
HIF-2a inh: 40*; Peg3 promoter: -14; KKLEB cytotox: -3; B2AR ag: -18; TRPM1 prom inh: 8; CF NFkB inh: 0; HIF-2a conf: 40; HIF-1a cs: 27

What do the screens show for `NC(Cc1ccc(Cl)cc1)c1csc(NC(=O)NCC2CCCCC2)n1` (stereo not drawn)?
HIF-2a inh: 61*; Peg3 promoter: 92*; KKLEB cytotox: -17; CF NFkB inh: 22; HIF-2a conf: -23; HIF-1a cs: 101*

Results for CCOC(=O)C(C)(C)N(Cc1cccc(C)c1)S(=O)(=O)c1ccc(Cl)c([N+](=O)[O-])c1 ?
HIF-2a inh: 64*; Peg3 promoter: 88*; KKLEB cytotox: 6; B2AR ag: 14; TRPM1 prom inh: 25; CF NFkB inh: -7; HIF-2a conf: 27; HIF-1a cs: 100*

Results for CC(C)C[C@@H](CN1CCCC1CN1C(=S)NC[C@@H]1Cc1ccc(O)cc1)N1C[C@H](Cc2ccccc2)N(CC2CCCCCC2)C1=S (stereo partly drawn) ?
HIF-2a inh: -5; Peg3 promoter: 5; KKLEB cytotox: 17; B2AR ag: 8; TRPM1 prom inh: 3; CF NFkB inh: 0

Results for COc1ccc(C(CCN(Cc2ccc(OC)c(OC)c2)C(C)=O)c2ccccc2)cc1 (stereo not drawn) ?
HIF-2a inh: 17; Peg3 promoter: 16; KKLEB cytotox: -10; B2AR ag: 12; TRPM1 prom inh: 5; CF NFkB inh: 6

What do the screens show for `CCCCCCCCCCCCCCCC[n+]1ccc(C(N)=O)cc1`?
HIF-2a inh: 80*; Peg3 promoter: 98*; KKLEB cytotox: -69*; B2AR ag: 15; TRPM1 prom inh: 18; CF NFkB inh: 63*; Mdm2-MdmX confirm: 100*; HIF-2a conf: 53*; HIF-1a cs: 100*

What do the screens show for `O=C(Nc1ccccc1)C1=C(c2ccccc2)S(=O)(=O)CCS1(=O)=O`?
HIF-2a inh: 72*; Peg3 promoter: 109*; KKLEB cytotox: -83*; B2AR ag: 28; TRPM1 prom inh: 81*; CF NFkB inh: 85*; HIF-2a conf: 45*; HIF-1a cs: 86*

How did Cc1ncc(C)c2c([N+](=O)[O-])cccc12 do in these assays?
HIF-2a inh: -15; Peg3 promoter: -3; KKLEB cytotox: 4; CF NFkB inh: 8

What do the screens show for `CN1CC2=Cc3ccccc3OC23Oc2ccccc2C=C3C1`?
HIF-2a inh: 92*; Peg3 promoter: 69*; KKLEB cytotox: -4; B2AR ag: -15; TRPM1 prom inh: 17; CF NFkB inh: -1; HIF-2a conf: 20; HIF-1a cs: 79*

How did Cn1c(=O)c2cc(NC(=O)NCCc3cccs3)ccc2n1-c1ccc(C(C)(C)C)cc1 do in these assays?
HIF-2a inh: 7; Peg3 promoter: 11; KKLEB cytotox: -1; CF NFkB inh: -5

How did CC(C)C[C@H]1CN([C@@H](Cc2ccc(O)cc2)CN2CCC[C@H]2CN2C(=O)C(=O)NC[C@@H]2Cc2ccccc2)C(=O)C(=O)N1CC1CCCCCC1 do in these assays?
HIF-2a inh: -24

Results for Cc1cccc(-c2ccc3[nH]c4c(c3c2)CCN2C[C@@H]([C@H](C)OC(=O)Nc3ccccc3C)[C@@H](N(C)C(=O)Nc3ccccc3C)C[C@@H]42)c1 ?
HIF-2a inh: 56*; Peg3 promoter: 40; KKLEB cytotox: 15; CF NFkB inh: 16; HIF-2a conf: 1; HIF-1a cs: 83*

High-throughput results as filed in PubChem BioAssay.
